# The full ranking holds about 81,000 sequences; the median of “one-hybrid fitness for binding parS DNA” is about -0.17, and the highest 2% start at about 0.51. The sample as a whole holds a higher share of the highest values than the screen did.
# B1: Caulobacter ParB omega fusion; a variant is named by its letters at X, in order, B8GW30 (parent)
# chain: MESVVVGEPGMSEGRRGLGRGLSALLGEVDAAPAQAPGEQLGGSREAPIEILQRNPDQPRRTFREEDLEDLSNSIREKGVLQPILVRPSPDTAGEYQIVAGERAWRAAQRAGLKTVPIMVRELDDLAVLEIGIIENVQRADLNVLEEALSYKVLMEKFERTQENIAQTIGKSXSHVANXMRLLXLPDEVQSYLVSGELTAXHARAIAAAADPVALAKQIIEGGLSVRETEALARKAPNLSAGKSKGGRPPRVKDTDTQALESDLSSVLGLDVSIDHRGSTGTLTITYATLEQLDDLCNRLTRGI
# Variants of: B1
# Test: one-hybrid fitness for binding parS DNA (scaled: cognate 1, non-cognate 0); higher = stronger binding
# Settings: with parS DNA site
# In short: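 Fitness is the rescaled log change in variant-to-wild-type read ratio, measured by Illumina sequencing of plasmids before and after bacterial one-hybrid selection. The scale puts cognate at 1 and non-cognate at 0. Selection of Caulobacter ParB libraries, four specificity codons randomised, took place in E. coli USO with a HIS3 reporter, site 19 bp from the promoter, over 48 hours at 37°C on M9-minus-histidine with 0.1 mM IPTG and 5 mM 3-AT.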
row,Variant,one-hybrid fitness for binding parS DNA
1,RYPA,0.212
2,RYCA,0.46
3,RYYA,0.522
4,TDNY,≤ 0.2
5,RGNP,≤ 0.2
6,RGDS,0.551
7,RGDN,≤ 0.2
8,RGDP,≤ 0.2
9,RGND,≤ 0.2
10,RGNS,0.862
11,NNTG,≤ 0.2
12,LAFI,≤ 0.2
13,TKPY,≤ 0.2
14,ASRG,≤ 0.2
15,TAAN,≤ 0.2
16,VRSP,≤ 0.2
17,TLKS,≤ 0.2
18,RIPH,≤ 0.2
19,RIPS,0.812
20,RIIS,0.994
21,RIIP,≤ 0.2
22,RIPD,≤ 0.2
23,RIID,≤ 0.2
24,QKRS,≤ 0.2

row,Variant,one-hybrid fitness for binding parS DNA
1,YTMT,≤ 0.2
2,HPWL,≤ 0.2
3,RNKQ,≤ 0.2
4,RNVK,≤ 0.2
5,RNVQ,≤ 0.2
6,RNVG,0.619
7,RNKG,0.941
8,RNKK,≤ 0.2
9,MYPT,≤ 0.2
10,REFV,≤ 0.2
11,RNMC,0.745
12,RNMY,0.325
13,RNMK,≤ 0.2
14,RNMS,0.868
15,RNMH,≤ 0.2
16,RNMF,≤ 0.2
17,RNMP,≤ 0.2
18,RNML,≤ 0.2
19,RNMN,0.299
20,RNMG,0.819
21,RNMT,0.678
22,RNMD,≤ 0.2
23,GRCA,≤ 0.2
24,PERA,≤ 0.2

row,Variant,one-hybrid fitness for binding parS DNA
1,TDEN,≤ 0.2
2,YRHT,≤ 0.2
3,VWAT,≤ 0.2
4,VNSR,≤ 0.2
5,FTWC,≤ 0.2
6,RYAT,0.899
7,RYAN,0.387
8,RYFD,≤ 0.2
9,RYFF,0.256
10,RYFT,0.792
11,RYAD,≤ 0.2
12,NHVC,≤ 0.2
13,AYMK,≤ 0.2
14,PDKP,≤ 0.2
15,YYNR,≤ 0.2
16,TQLI,≤ 0.2
17,KLHC,≤ 0.2
18,YNTM,≤ 0.2
19,RHNI,≤ 0.2
20,RKKS,0.69
21,RKKN,0.356
22,RKVN,0.36
23,RKVH,≤ 0.2
24,RKVS,0.967

row,Variant,one-hybrid fitness for binding parS DNA
1,RKKH,0.317
2,QPGI,≤ 0.2
3,QTTR,≤ 0.2
4,DASR,≤ 0.2
5,WTNT,≤ 0.2
6,MFKT,≤ 0.2
7,CHQS,≤ 0.2
8,PYYS,≤ 0.2
9,RHNE,≤ 0.2
10,RHDR,≤ 0.2
11,RHNQ,≤ 0.2
12,RHDK,≤ 0.2
13,RHNT,0.857
14,RHDT,0.791
15,TAQY,≤ 0.2
16,WPVT,≤ 0.2
17,QWVG,≤ 0.2
18,YAIL,≤ 0.2
19,KTMW,≤ 0.2
20,TMYG,≤ 0.2
21,RLVR,≤ 0.2
22,RLKM,0.399
23,RLKQ,≤ 0.2
24,RLVM,0.295

row,Variant,one-hybrid fitness for binding parS DNA
1,RLKC,0.835
2,RLVC,0.962
3,TPAN,≤ 0.2
4,FQLR,≤ 0.2
5,LNTV,≤ 0.2
6,MPHS,≤ 0.2
7,CAAN,≤ 0.2
8,RMHC,0.979
9,RRHF,≤ 0.2
10,RRHQ,≤ 0.2
11,REHC,≤ 0.2
12,RSHC,0.968
13,RDHC,≤ 0.2
14,RCHC,1
15,RPHC,≤ 0.2
16,RRHC,0.616
17,RMHK,≤ 0.2
18,RSHF,0.257
19,RMHL,≤ 0.2
20,MHLM,≤ 0.2
21,TNRP,≤ 0.2
22,MWSS,≤ 0.2
23,SVES,≤ 0.2
24,RKCN,0.302

row,Variant,one-hybrid fitness for binding parS DNA
1,RHCS,0.938
2,RHCH,≤ 0.2
3,RICN,0.447
4,RHCP,≤ 0.2
5,RRCS,0.67
6,RKCP,≤ 0.2
7,RKCS,0.855
8,RRCD,≤ 0.2
9,RRCP,≤ 0.2
10,RICS,1.02
11,RICH,0.24
12,PGNH,≤ 0.2
13,VCRG,≤ 0.2
14,IYRT,≤ 0.2
15,LYPG,≤ 0.2
16,CREE,≤ 0.2
17,CEDV,≤ 0.2
18,YGYI,≤ 0.2
19,FTNL,≤ 0.2
20,MSES,≤ 0.2
21,RFCP,≤ 0.2
22,RLCH,0.22
23,RTCS,0.99
24,RLCN,0.457

row,Variant,one-hybrid fitness for binding parS DNA
1,RPCS,≤ 0.2
2,RLCS,1.03
3,RCCS,1.01
4,RFCS,1
5,RCCP,0.223
6,RFCN,0.375
7,RTCH,0.289
8,RTCP,≤ 0.2
9,PMLA,≤ 0.2
10,LCAF,≤ 0.2
11,IIKG,≤ 0.2
12,WMTR,≤ 0.2
13,RCFL,≤ 0.2
14,LMPT,≤ 0.2
15,VVHG,≤ 0.2
16,EKSI,≤ 0.2
17,RMCD,≤ 0.2
18,RSCN,0.407
19,RSCS,0.995
20,RSCH,0.223
21,RMCS,1.01
22,RACP,≤ 0.2
23,RMCP,≤ 0.2
24,RACH,0.306

row,Variant,one-hybrid fitness for binding parS DNA
1,RACS,1
2,CVLT,≤ 0.2
3,RWPM,≤ 0.2
4,GPYM,≤ 0.2
5,RKAQ,≤ 0.2
6,RKFY,0.363
7,RKAC,0.878
8,RKFC,0.878
9,RKFF,≤ 0.2
10,RKAM,0.264
11,AFRC,≤ 0.2
12,LDSE,≤ 0.2
13,NVKW,≤ 0.2
14,VMRY,≤ 0.2
15,RTCF,0.252
16,RMCM,0.362
17,RDCT,≤ 0.2
18,RTCT,0.917
19,RSCT,0.809
20,RTCM,0.298
21,RCCT,0.913
22,RMCT,0.888
23,RMCL,≤ 0.2
24,RPCT,≤ 0.2

row,Variant,one-hybrid fitness for binding parS DNA
1,RECT,≤ 0.2
2,RSCM,0.347
3,YHLN,≤ 0.2
4,EVTM,≤ 0.2
5,RFLI,≤ 0.2
6,QHYD,≤ 0.2
7,IDQR,≤ 0.2
8,NLHV,≤ 0.2
9,MGRC,≤ 0.2
10,RLEA,0.567
11,RCEA,0.515
12,RAEA,0.476
13,RSEA,0.476
14,RPEA,≤ 0.2
15,RFEA,0.454
16,RQEA,0.554
17,RREA,0.802
18,TIMD,≤ 0.2
19,PRLC,≤ 0.2
20,MSLL,≤ 0.2
21,FHAL,≤ 0.2
22,SRDG,≤ 0.2
23,AALF,≤ 0.2
24,LFAM,≤ 0.2

row,Variant,one-hybrid fitness for binding parS DNA
1,RHEA,0.512
2,RYEA,0.548
3,RTEA,0.58
4,RDEA,≤ 0.2
5,RKEA,0.515
6,FASM,≤ 0.2
7,SHST,≤ 0.2
8,GLPS,≤ 0.2
9,DMPT,≤ 0.2
10,YLIW,≤ 0.2
11,FRKA,≤ 0.2
12,LMTN,≤ 0.2
13,GIRR,≤ 0.2
14,LALL,≤ 0.2
15,RSFG,0.94
16,REFG,≤ 0.2
17,RPFG,≤ 0.2
18,RCFG,1.01
19,RSFK,≤ 0.2
20,RDFG,≤ 0.2
21,AKRC,≤ 0.2
22,QSGM,≤ 0.2
23,MCTL,≤ 0.2
24,TMTY,≤ 0.2

row,Variant,one-hybrid fitness for binding parS DNA
1,MHDG,≤ 0.2
2,WDTK,≤ 0.2
3,RQYA,0.583
4,PQHA,≤ 0.2
5,RQIA,0.42
6,NQKA,≤ 0.2
7,RQPA,≤ 0.2
8,RQQA,0.548
9,RQVA,0.486
10,RQKA,0.701
11,RQHA,0.57
12,KQQA,≤ 0.2
13,NQHA,≤ 0.2
14,PQTA,≤ 0.2
15,WANF,≤ 0.2
16,HAGM,≤ 0.2
17,IYPG,≤ 0.2
18,LMKM,≤ 0.2
19,TYFC,≤ 0.2
20,GSSM,≤ 0.2
21,RQAA,0.571
22,RQSA,0.575
23,DQAA,≤ 0.2
24,DQSA,≤ 0.2

row,Variant,one-hybrid fitness for binding parS DNA
1,RQRA,0.632
2,RQFA,0.532
3,KQSA,≤ 0.2
4,EQAA,≤ 0.2
5,DQRA,≤ 0.2
6,KQRA,≤ 0.2
7,FPAS,≤ 0.2
8,PFLV,≤ 0.2
9,ENLG,≤ 0.2
10,YSQA,≤ 0.2
11,QHET,≤ 0.2
12,ASIT,≤ 0.2
13,GAHR,≤ 0.2
14,MLHS,≤ 0.2
15,VETL,≤ 0.2
16,LASY,≤ 0.2
17,RCTV,≤ 0.2
18,TKMR,≤ 0.2
19,CQLA,≤ 0.2
20,NQMA,≤ 0.2
21,PQLA,≤ 0.2
22,PQMA,≤ 0.2
23,RQWA,0.544
24,RQLA,0.568

row,Variant,one-hybrid fitness for binding parS DNA
1,RQCA,0.558
2,RQMA,0.596
3,TQYS,≤ 0.2
4,HPLV,≤ 0.2
5,ANIE,≤ 0.2
6,RCYW,0.314
7,VLKR,≤ 0.2
8,HEGL,≤ 0.2
9,LRKS,≤ 0.2
10,CVSN,≤ 0.2
11,RQGA,0.563
12,CQGA,≤ 0.2
13,TVTV,≤ 0.2
14,RTNR,≤ 0.2
15,NTDT,≤ 0.2
16,RTNT,0.86
17,RTDT,0.802
18,RTNE,≤ 0.2
19,RTDR,≤ 0.2
